Source: PubChem (Center for Chemical Genomics, University of Michigan)
Dicer inh – inhibitors of human Dicer processing of pre-microRNA. Q9UPY3. cat-ELCCA pre-miR-21 Dicer processing, chemiluminescence; stronger effect = higher value. z-score at 25 µM. 47,000 compounds, 6% hits. AID 1347074; in the data active = z-score above about 3, passing the limit was not always enough;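 also: plate controls were vehicle for no effect and no enzyme for full effect; higher signal means more uncleaved substrate so more Dicer inhibition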
Numbers without * were called inactive. Many of the other results were omitted from the sample, so hits are more common in it than they were.

SMILES	Dicer inh
CCCCCSc1nnc2c(n1)OC(C)=Nc1ccccc1-2	0.64
C=CCOc1ccc(C2c3c(oc4cc(C)c(C)cc4c3=O)C(=O)N2CCOC)cc1OC (configuration not stated)	1.4
CC1=C(C(=O)Nc2cc(C)ccn2)C(c2ccc(F)cc2)C2=C(CC(C)(C)CC2=O)N1 (configuration not stated)	1.8
CC1=C(C(=O)OC(C)C)C(c2ccc(F)cc2)C2=C(CC(c3cccs3)CC2=O)N1 (configuration not stated)	0.94
CC(=O)Nc1ccc(-n2sc3c(c2=S)-c2cc(C)ccc2NC3(C)C)cc1	4.9
O=C(Nc1ccc2[nH]ncc2c1)C1CCC1	-0.03
Cc1cc(C)c(C(=O)CC2(O)C(=O)N(C)c3ccccc32)c(C)c1 (configuration not stated)	-0.57
O=S(=O)(c1ccc(Cl)cc1)n1ccc(-c2cnc3cc(Cl)c(Cl)cc3n2)c1	0.05
CC(C)OCC(O)Cn1c(NC2CCCCC2)nc2c1c(=O)[nH]c(=O)n2C (configuration not stated)	-1.3
CN(C)/C=C/C(=C(/C#N)C(N)=O)c1ccc(Cl)cc1	-0.26
COc1cccc(-c2cc3c(c(N)c2C#N)c(=O)oc2ccccc23)c1	-0.17
COc1cccc(-n2c(C3CCCNC3=O)n[nH]c2=S)c1 (configuration not stated)	-0.91
CCC(C)[C@H](N)c1nnc(SCc2ccc(C)cc2)o1 (some centres not stated)	0.39
CC(=O)Nc1ccc(NC(=O)CCCC(=O)O)cc1	-2.4
O=C(NNC(=S)NC(=O)C1CC1)c1cccc([N+](=O)[O-])c1	-0.9
Cc1noc(NC(=O)c2ccc(C(F)(F)F)cc2)c1[N+](=O)[O-]	4.6*
CCN(CC)CC#Cc1cccc(C)c1	5*
CCN(CC)CCCC(C)Nc1nc(C)nc2ccccc12 (configuration not stated)	4.3*
COc1ccc(C2C(C(=O)OC3CCCC3)=C(C)NC3=C2C(=O)CC(C)(C)C3)cc1O (configuration not stated)	0.71
O=C(CSc1nc2ncccc2[nH]1)Nc1cccc(F)c1	0.06
COc1ccc(C(=O)Oc2ccc3c(=O)c(Oc4ccccc4Br)coc3c2)cc1OC	3.1*
CCOC(=O)c1c(NC(=O)c2nc3ncccn3n2)sc2c1CCC2	0.2
C=CCOC(=O)c1sc(N2C(=O)c3oc4ccc(C)cc4c(=O)c3C2c2ccccc2F)nc1C (configuration not stated)	2.3
O=C(NCc1ccc(F)cc1)c1cc2n(n1)C(C(F)(F)F)CC(c1ccco1)N2 (configuration not stated)	2.6
O=C1OC(Nc2ccccc2SCc2ccccc2Cl)c2ccccc21 (configuration not stated)	3.3*
SMILES	Dicer inh
O=C1CCCC2=C1C(c1ccncc1)n1nc(-c3cccc(Cl)c3)nc1N2 (configuration not stated)	-0.3
Clc1ccc(Oc2nc(-c3cccnc3)nc3ccccc23)cc1	1.4
C=CCn1c(SCC(=O)NC(=O)Nc2ccccc2)nnc1-c1ccc(Cl)cc1	-0.66
O=C1CCCC2=C1C(c1ccc3c(c1)OCO3)n1nc(-c3cccc(Cl)c3)nc1N2 (configuration not stated)	4.1*
COC(=O)c1scc(S(=O)(=O)Cc2ccco2)c1NN=C(C#N)C#N	4.8*
COc1ccc(-c2nnc3c4ccccc4c(C)nn23)cc1S(=O)(=O)NC1CCCCC1	2.5
CC(=O)Nc1cccc(-n2nnc(SCc3ccccc3)n2)c1	1.1
COc1ccc(C2NC(C(=O)O)CS2)c(OC)c1 (configuration not stated)	-1.7
CCC12CN3CC(CC)(CN(C1)C3c1ccc(O)cc1O)C2=O (configuration not stated)	0.45
Cc1ccc2c(c1)-c1cc(C)nn1C(c1ccc(O)c(O)c1)N2 (configuration not stated)	3.5*
O=C(Cn1c(=O)n(CC(=O)NC2CCCCC2)c2ccccc21)NC1CCCCC1	-0.65
O=C(Nc1ccccc1)c1sc2ccccc2c1Cl	-1.5
CC(C)OC(=O)Cn1cnc([N+](=O)[O-])n1	-0.76
Cc1cccc(C)c1NS(=O)(=O)c1ccc(NS(=O)(=O)c2ccccc2)cc1	0.87
CCOc1ccc(C2C(C(=O)OCc3ccccc3)=C(C)N=C3SCCC(=O)N32)cc1OCC (configuration not stated)	2.1
CCCN1C(=O)C2(/C(=C(/O)c3ccccc3)C(=O)C(=O)N2CC2CCCO2)c2ccccc21 (configuration not stated)	1.5
Cc1ccc(-c2csc(Nc3ccc(S(N)(=O)=O)cc3)n2)cc1	7.1*
O=C1CC(c2cccc(Cl)c2)Cc2nc(NCc3ccco3)ncc21 (configuration not stated)	2.3
COC(=O)C1=C(C)NC2=C(C(=O)CC(C)(C)C2)C1c1cccc(F)c1 (configuration not stated)	-0.96
COc1ccccc1C1CCN(c2ncnc3scc(-c4ccccc4)c23)CC1	-1.6
COc1ccc(O)c(C2=NN3C(C2)c2ccccc2OC3c2cccc(F)c2)c1 (configuration not stated)	5.2*
CC1=C(C#N)C(c2ccc(C#Cc3ccccc3)s2)C2=C(CCCC2=O)N1 (configuration not stated)	0.07
Cc1ccc(C(=O)N(Cc2ccccc2)C(C)C)cc1	1.4
CSc1sc(-c2ccn[nH]2)c2c1C(=O)CC(C)(C)C2	-1.2
O=C(Nc1ccc(OC(F)(F)F)cc1)c1c(-c2ccccc2)nnc2ccccc12	29*
SMILES	Dicer inh
Cc1ccc(-c2cc3ncc(C(=O)c4ccccc4O)cn3n2)cc1	-0.15
NC(=O)Cn1c(SC2CCCCC2)nc2ccccc21	1.7
Nc1ccc2oc(-c3cccc4c(Br)cccc34)nc2c1	1.7
CCN1C(=O)C2(/C(=C(/O)c3ccccc3)C(=O)C(=O)N2CCCN(C)C)c2ccccc21 (configuration not stated)	3.6*
O=C1C=C(NCc2ccco2)CC(c2ccccc2)C1 (configuration not stated)	1.2
CCCCC#Cc1ccc(C(=O)N/N=C/c2ccccc2)o1	-1.8
Clc1ccc(-c2nnc(-c3ccccc3)o2)cc1	1.1
CC(C)(C)c1ccc2c(c1)CN(Cc1ccccc1)CO2	2.6
O=C(CCn1nnc(-c2cccc(Cl)c2Cl)n1)N/N=C/c1ccccc1Cl	3.2*
Oc1ccc2ccccc2c1N=Nc1ccccc1F	1.4
N#Cc1c(=O)c2ccccc2n2ccccc12	-1.8
Cc1ccc2oc(=O)n(CC(=O)C(C)(C)C)c2c1	2.2
CCCc1cc2c(c(N)n1)c(=O)oc1ccccc12	-0.55
Cc1cc(C)nc(N2CCN(c3nc(C)cc(C)n3)CC2)n1	4.2*
Cc1ccc(S(=O)(=O)n2nc(C)cc2C)cc1	0.88
COC(=O)c1ccccc1Sc1c(-c2ccccc2)nc2ccccn12	0.14
CCC(C)NC(=O)c1cc2n(n1)C(C(F)(F)F)CC(c1ccc3c(c1)OCO3)N2 (configuration not stated)	2.5
